Calls of active or inactive are those of the source. The calls were made as follows: active = hit-call score of the fitted dose curve at least 0.9, where 1 is the maximum; inactive = score below 0.9.
Read-out: NAD(P)H dehydrogenase [quinone] 1 (NQO1), NQO1 (gene 1728)
Assay: LTEA_HepaRG_NQO1: Life Technologies and Expression Analysis (LTEA) Assay for NAD(P)H dehydrogenase [quinone] 1 (NQO1) using HepaRG (AID 2283526)
Settings: mRNA level, 48 h; actives raise or lower the signal
Procedure: LTEA_HepaRG is a cell based, multiplexed-readout assay that uses HepaRG, a human liver cell line, with measurements taken at 48 hours after chemical dosing on a 96-well plate.LTEA_HepaRG_NQO1 is one of 102 assay component(s) measured in the LTEA HepaRG cell culture assay. It is a marker of Diseases associated with NQO1 include Tardive Dyskinesia and Childhood Leukemia.Data from the assay component LTEA_HepaRG_NQO1 was analyzed into 1 endpoint. This assay endpoint, LTEA_HepaRG_NQO1, was analyzed with bidirectional fitting relative to DMSO as the negative control and baseline of activity. Using a type of inducible reporter, measures of mRNA induction for gain or loss-of-signal activity can be used to understand regulation of transcription factor activity. To generalize the intended target to other relatable targets, this assay endpoint is annotated to the oxidoreductase intended target family, where the subfamily is quinone-acceptor.
A total of 1060 chemcials from the ToxCast library were tested in eight-point concentration-response experiments. Cell culture and cytotoxicity assays were conducted at Thermo Fisher Scientific's Custom Services facility (Madison, WI). A single lot of human HepaRG cells (Thermo Fisher Scientific, Frederick, MD) was used for the cell culture experiments. 96-well format collagen type I coated plates of human HepaRG cells were prepared using established methods. Briefly, cryopreserved HepaRG cells were thawed, plated at a density of approximately 100,000 cells/well in HepaRG Thaw, Plate, and General Purpose media (HPRG770, Thermo Fisher Scientific), and incubated for 48 hours. 0.5% DMSO was selected as vehicle control to balance the requisite need of DMSO in HepaRG cultures to maintain differentiation (for example, baseline metabolism, proportions of hepatocytes vs. cholangiocytes), while enabling further hepatic receptor pathway activation (for example, PXR and CAR) in response to chemical exposure. 48 hours after plating, the culture medium was replaced with HepaRG Serum-Free Incudtion Media. Cells were exposed to each test chemical in duplicate and maintained in CO2 incubators for another 48 hours. Chemical plates were thawed to room temperature and 200x concentrations of treatment groups were prepared. 8-point conentration-reponse curves were made with the highest exposure at 100 uM, followed by half-log dilutions, all in 0.5% DMSO. Each test plate contained variouse controls, induction positive controls (1mM phenobarbital), cytotoxicity positive controls ([…] aflatoxin B1), vehicle controls (0.5% DMSO), and total lysis controls (0.5% DMSO). Cell morphology images were taken using an Essen IncuCyte FLR automated microscope, with six 96-well plates imaged in about 24 minutes. Images were captured and exported and JPEG files. Spent culture media was transfered to black-well plates for the LDH assay, and remaining media was sorted at -80 C for later use. Cells were treated with RLT buffer and frozen until shipped for gene expression analysis. Total RNA was isolated from the cell suspension in 75 uL of Buffer RLT (Qiagen, Germantown, MD 20874) by Quintiles/Expression Analysis (Durham, NC) using a custom isolation procedure. Total RNA from each plate well was transferred to a preamplification plate. Fluidigm's 96.96 Dynamic ArrayTM (Fluidigm, Amsterdam, the Netherlands) technology was used for gene expression analyses by quantitative reverse transcription polymerase chain reaction (qRT-PCR, performed by Quintiles/Expression Analysis, Durham, NC)89. Standard TaqManTM Assays (Applied Biosystems/ThermoFisher Scientific, Foster City, CA) were used to assess the expression of 93 genes selected based on their selectivity and sensitivity to important hepatic receptors known to be modulated by environmental chemicals; importance in human hepatocyte functionality; and hepatotoxicity. […]

outcome, inactive:
OCC(CO)(CBr)CBr, CN(Cc1cnc2nc(N)nc(N)c2n1)c1ccc(C(=O)N[C@@H](CCC(=O)O)C(=O)O)cc1, O=C(c1ccccc1)c1ccccc1, CCC(C)c1ccccc1O (stereo unspecified), CN(C)CCOC(c1ccccc1)c1ccccc1, Cc1[nH]nc2c1N=C(c1ccccc1Cl)c1cc([N+](=O)[O-])ccc1N2, CC(=O)Nc1ccc(O)cc1, CCCCC(CC)C(=O)O (stereo unspecified), O=C1NS(=O)(=O)c2ccccc21, CCCCCCCCCCCCCCC, O=C(CCCN1CCC(O)(c2ccc(Cl)cc2)CC1)c1ccc(F)cc1, CCCCCCCCCCCCOS(=O)(=O)O, CS(=O)(=O)c1ccc([C@@H](CC2CCCC2)C(=O)Nc2cnccn2)cc1Cl, CCCCc1oc2ccccc2c1C(=O)c1cc(I)c(OCCN(CC)CC)c(I)c1, CCCCC=O

AC50, active:
N=C(N)c1ccc(OCCCCCOc2ccc(C(=N)N)cc2)cc1 43.8 µM

From PubChem BioAssay (EPA / NIEHS)
